High-throughput results from PubChem BioAssay.
CYP2C9 act: CYP2C9 (human) activation | P11712 | recombinant CYP2C9, luciferin-H conversion, luminescence; hits give high values; factor 1 = untreated enzyme, 0 = blocked | activation factor at 5 µM | actives 1.4% (n = 96,000) | AID 1024;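 active means activation factor of 2 or more for CYP2C9 at a 5 µM dose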
Target sequence (P11712 whole entry, looked up): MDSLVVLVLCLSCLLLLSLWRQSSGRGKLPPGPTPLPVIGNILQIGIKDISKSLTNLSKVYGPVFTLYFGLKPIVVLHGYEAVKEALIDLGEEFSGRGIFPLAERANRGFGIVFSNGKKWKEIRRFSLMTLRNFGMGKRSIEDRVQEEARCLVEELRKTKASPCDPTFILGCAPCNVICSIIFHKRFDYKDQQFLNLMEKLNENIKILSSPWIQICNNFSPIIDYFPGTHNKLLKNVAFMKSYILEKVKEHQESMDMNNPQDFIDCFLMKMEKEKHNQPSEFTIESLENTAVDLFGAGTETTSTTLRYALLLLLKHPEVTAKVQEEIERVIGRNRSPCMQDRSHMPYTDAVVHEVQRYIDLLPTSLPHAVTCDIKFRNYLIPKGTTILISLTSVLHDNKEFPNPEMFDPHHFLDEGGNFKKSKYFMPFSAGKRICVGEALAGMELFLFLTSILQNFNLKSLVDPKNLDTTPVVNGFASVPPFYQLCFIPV
PostGolgi yeast: growth inhibition of a yeast mutant, post-Golgi transport screen; post-Golgi transport phenotypic cell assay; actives 0.9% (n = 98,000); inhibition, % at 10 µM; AID 739;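 further: yeast cells grown in 1536-well plates; yeast grown about 18 h at 30C before absorbance read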
CYP2C9 inh: blocks human cytochrome P450 2C9 | CYP2C9 Supersomes, luciferin-H conversion, luminescence | inhibition, % at 5 µM | actives 20% (n = 96,000);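 active means blocking of liver enzyme CYP2C9 beyond about 50% at 5 µM, limit read from the data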
PostGolgi ctrl: yeast control strain growth, post-Golgi counter-screen | efflux-deficient yeast background strain, growth absorbance A615, 16 h | inhibition, % at 10 µM | actives 5% (n = 98,000)
CYP2C19 activ: activators of human cytochrome P450 2C19; P33261; recombinant CYP2C19, luciferin-H EGE luminescence; hits give high values; 0 = fully inhibited enzyme, 1 = untreated enzyme; activation factor at 5 µM; 96,000 tested, under 10 active;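 active means activation factor of at least 2 at 5 µM in the primary screen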
CYP2C19 inhib: blocks human cytochrome P450 2C19; P33261; CYP2C19 Supersomes, luciferin-H EGE luminescence, 30 min; inhibition, % at 5 µM; actives 21% (n = 96,000); AID 778;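 active means CYP2C19 inhibition above a set limit at 5 µM in the primary screen, cut at about 50% in these data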
Large screens that a line does not name were inactive. Only some compounds are listed: those with a hit (about 32% of all), similar ones and a draw of the others. Unless noted, no stated cut-off is given here; in the data, active means inhibition above about 30%; inactive means the rest.

CCN(CC)C(=O)COc1ccc(-c2nnc(N3CCCCC3)c3ccccc23)cc1	CYP2C9 inh 80, CYP2C19 inhib 52
COC(=O)CNC(=O)COC(=O)c1cc(F)c(F)cc1Cl	none
O=C(Nc1ccc2c(c1)N(Cc1ccccc1)C(=O)c1ccccc1S2)NC1CC1	CYP2C9 inh 76.3, CYP2C19 inhib 86.9
COC(=O)C1Sc2[nH]c(=O)sc2C2c3ccccc3OC(=O)C12 (configuration not stated)	none
Cc1ccccc1NC(=O)CSCCO	none
CCOC(=O)Cc1csc(NC(=O)c2ccncc2)n1	CYP2C9 inh 56, CYP2C19 inhib 78
Cc1ccc(S(=O)(=O)C(C#N)c2nc3ccccc3nc2OC(C)C)cc1 (configuration not stated)	none
CCOC(=O)C1CCN(C(=O)CCn2c(=O)[nH]c3ccsc3c2=O)CC1	none
CCC(=O)Nc1ccc(C(=O)CSc2nc3ccccc3cc2CC)cc1	CYP2C9 inh 88
C=CCNC(=O)CN(c1ccccc1OCC)S(=O)(=O)c1ccc(C)cc1	CYP2C9 inh 68, CYP2C19 inhib 66
CC(=O)Nc1ccc(S(=O)(=O)N2CCCN(S(=O)(=O)c3ccc(C)cc3)CC2)cc1	none
O=C(Nn1c(C2CC2)nc2ccccc2c1=O)c1ccco1	none
COc1ccc(Oc2c(-c3ccc(O)cc3O)n[nH]c2C)cc1	CYP2C9 inh 100.4, CYP2C19 inhib 100.4
N#C[C@H]1[C@H](c2ccccc2)[C@](C#N)(C(=O)c2ccccc2)[C@@H]2C=Cc3ccccc3N21	none
COc1ccccc1N1CCN(C2CCN(C(=O)c3cccs3)CC2)CC1	none (no result: CYP2C9 act, CYP2C9 inh, CYP2C19 activ, CYP2C19 inhib)
CC(O)CN1C(=O)C(CC(=O)Nc2ccc(Cl)cc2)SC1=Nc1ccccc1 (configuration not stated)	CYP2C9 inh 67, CYP2C19 inhib 72
Cc1ccc2cc(CN(Cc3cccs3)Cc3nnnn3CC3CCCO3)c(=O)[nH]c2c1 (configuration not stated)	none
CCCc1nnc(NC(=O)CCCC(=O)O)s1	none (no result: CYP2C9 act, CYP2C9 inh, CYP2C19 activ, CYP2C19 inhib)
C=CCNC(=O)CN1CCC(O)(c2ccc(F)cc2)CC1	none
Cc1nn(-c2ccccc2)c(C)c1/C=N/NC(=O)c1cc(C2CC2)[nH]n1	CYP2C9 inh 58, CYP2C19 inhib 60
CCc1[nH]c(=O)c(C#N)c2c1CCCC2	PostGolgi ctrl 31.6
CC1CCCC(NC(=O)COC(=O)Cc2ccsc2)C1C (configuration not stated)	CYP2C19 inhib 64
O=c1c2cc(Br)cc(Br)c2oc2nc3n(c(=O)c12)CCCS3	PostGolgi ctrl 43
CC(=O)c1cccc(NC(=O)N2CCc3ccccc3C2)c1	CYP2C9 inh 56.5, CYP2C19 inhib 68.3
FC(F)(F)c1nc2nncn2c2c1CCCCC2	none
CCOC(=O)COc1ccc2c3c(c(=O)oc2c1C)CCC3	CYP2C9 inh 78.8, CYP2C19 inhib 64.8
O=S(=O)(NCc1cn2ccccc2n1)c1cc(F)ccc1F	none (no result: CYP2C9 act, CYP2C9 inh, CYP2C19 activ, CYP2C19 inhib)
Cc1cccc(NC(=O)C2=C(O)c3ccccc3N(C)S2(=O)=O)c1	none
Cc1ccc(-c2noc(C3CCCN(C(=O)c4c(F)cccc4F)C3)n2)cc1 (configuration not stated)	CYP2C9 inh 90.8, CYP2C19 inhib 77.8
CCOc1ccc(CNC(=O)C(CC)n2nc(C)n3c(cc4occc43)c2=O)cc1OC (configuration not stated)	CYP2C9 inh 74.9
Cc1noc(C)c1C(=O)NCCC1=CCCCC1	none
CCOC(=O)C(Oc1ccc(=O)[nH]n1)C(C)=O (configuration not stated)	none
CCn1c(SCC(=O)N2c3ccccc3Sc3ccccc32)nnc1-c1ccco1	CYP2C9 inh 83, CYP2C19 inhib 89
CCCc1cc(Nc2c(C)n(C)n(-c3ccccc3)c2=O)n2c(nc3ccccc32)c1C#N	CYP2C9 inh 61.8
O=S1(=O)c2cccc3cccc(c23)N1Cc1nnc(-c2ccccc2Br)o1	CYP2C19 inhib 93
COc1ccc(C2C(=O)N(C3CCCCC3)CC(=O)N2Cc2ccco2)cc1 (configuration not stated)	none
Cc1ccc(NC(C)c2cc(Cl)ccc2O)cc1 (configuration not stated)	CYP2C9 inh 98, CYP2C19 inhib 100
CCn1c(C(=O)N2CCc3ccccc3C2)cc2sccc21	CYP2C19 inhib 63
CCOc1ccccc1NC(=O)N1CCC(NC(=O)c2cccc(C)c2)CC1	CYP2C9 act 2.6
CCC(CC)C(=O)NCCc1ccc(F)cc1	none
N#Cc1cc2c(nc1SCc1nc3ccccc3[nH]1)CCC2	none
O=C(NCc1ccco1)c1cc(S(=O)(=O)N2CCOCC2)ccc1Cl	PostGolgi ctrl 35.4
O=C(Nc1nc(=S)ss1)c1c(F)cccc1F	CYP2C9 inh 80
CCOc1ccccc1C1C(C#N)=C(SCC(=O)OC)NC(=O)C1C(=O)OC (configuration not stated)	CYP2C19 inhib 70
Cc1ccc(S(=O)(=O)N(C)CCCC(=O)Nc2ccncc2)cc1	CYP2C9 inh 96, CYP2C19 inhib 99
CC(=O)N(c1ccccc1)C1SC(=O)N(c2ccccc2)C1=O (configuration not stated)	none
COc1ccc2c(c1)C(C1C(=O)CCCC1=O)c1ccccc1O2 (configuration not stated)	CYP2C9 inh 64.1
Cc1ccc(-c2nnc(Nc3ccccc3)c3ccccc23)cc1S(=O)(=O)NCC1CCCO1 (configuration not stated)	CYP2C9 inh 64, CYP2C19 inhib 56
CC(C)(C)c1ccc(C(=O)CSc2n[nH]c(=O)[nH]c2=O)cc1	CYP2C9 inh 53
Cn1c(=O)c2ncn(CC(=O)Nc3cccc(-c4nc5ccccc5s4)c3)c2n(C)c1=O	CYP2C9 inh 50
CN(C)S(=O)(=O)N(CC(=O)Nc1ccc(F)c(F)c1)c1ccccc1	CYP2C9 inh 56.1
N#CC(c1ccc(Cl)cc1)(c1ncc(C(F)(F)F)cc1Cl)N1CCOCC1 (configuration not stated)	none
CN(CCCNC(=O)Cn1cc2c(n1)CCCC2)C1CCCCC1	none
Cc1ccc(-n2c(SCn3nnc4ccccc4c3=O)nnc2-c2cccnc2)c(C)c1	none
Cc1ccc(N(CC(O)CON=C2c3ccccc3-c3ccccc32)S(C)(=O)=O)cc1 (configuration not stated)	CYP2C9 inh 53.2, PostGolgi ctrl 66.9
CCOC(=O)Cc1nnc(NC(=O)c2cccc(OCC)c2)s1	none
Cc1ccc(NC(=O)CN(c2ccccc2F)S(C)(=O)=O)cc1	CYP2C19 inhib 76
COc1cccc(C(=O)CSc2nnc(CNS(C)(=O)=O)n2-c2ccc(C)cc2)c1	none
Cc1ccc(S(=O)(=O)N2CCN(C3CC(=O)N(Cc4ccccc4)C3=O)CC2)cc1C (configuration not stated)	CYP2C19 inhib 60
Cc1c(C(=O)O)c(=S)sn1CCOc1ccccc1	none
